# From PMC11062922 (Nature Chemical Biology, 2023)
# Where two headings read alike, the source gives them in different places.
# Tests used:
# Design in all cases: species or system human, MV4-11 + K-562 + COLO205 + SK-N-BE2 + OVCAR-8
# PRKX;PRKY = details: read-out: apparent Kd, n = 1
# EPHB6 = details: read-out: apparent Kd, n = 1
# PRKDC = details: read-out: apparent Kd, n = 1
# TAOK1 = details: read-out: apparent Kd, n = 1
# IRAK1 = details: read-out: apparent Kd, n = 1
# TBK1 = details: read-out: apparent Kd, n = 1
# MERTK = details: read-out: apparent Kd, n = 1
# MAPK11 = details: read-out: apparent Kd, compound concentrations: 100 nM and 1000 nM (sheet 'Samples'), n = 1
# PAK4 = details: compound concentrations:0.3nM, 1nM, 3nM, 10nM, 30nM, 100nM, 300nM, by the legend:Standard error of the EC50 estimation as provided by the drc package.; for Kd: read-out: apparent Kd
# PKN3 = details: compound concentrations:0.3nM, 1nM, 3nM, 10nM, 30nM, 100nM, 300nM, by the legend:Standard error of the EC50 estimation as provided by the drc package.; for Kd: read-out: apparent Kd
# AKT1 = details: read-out: apparent Kd, compound concentrations: 100 nM and 1000 nM (sheet 'Samples'), n = 1
# STRADA = details: read-out: apparent Kd, n = 1
# SYK = details: read-out: apparent Kd, n = 1
# CAMK2D = details: read-out: apparent Kd, compound concentrations: 100 nM and 1000 nM (sheet 'Samples'), n = 1
# MAPK1 = details: read-out: apparent Kd, compound concentrations: 100 nM and 1000 nM (sheet 'Samples'), n = 1
# PIM1 = details: read-out: apparent Kd, n = 1
# MAP2K5 = details: read-out: apparent Kd, compound concentrations: 100 nM and 1000 nM (sheet 'Samples'), n = 1
# CSNK1G1 = details: read-out: apparent Kd; compound concentrations: 100 nM and 1000 nM (sheet 'Samples'), CATDS: 5.3431605837735603E-3; n = 1
# PRKCI = details: read-out: apparent Kd; compound concentrations: 100 nM and 1000 nM (sheet 'Samples'), CATDS: 3.8239218597995801E-3; n = 1
# [1] = compound concentrations:100 nM and 1000 nM (sheet 'Samples')
# [2] = 1000nM,R2:0.96781137417830099,slope:0.58987671625518001,EC50 Standard Error
# [3] = 1000nM,R2:0.99888452271644701,slope:1.2700915856501001,EC50 Standard Error
# [4] = 1000nM,R2:0.98802455290270397,slope:1.1906156337481999,EC50 Standard Error
# [5] = 1000nM,R2:0.97831665287894598,slope:1.2194506521172099,EC50 Standard Error
# [6] = 1000nM,R2:0.90981556238152395,slope:1.4029304179145099,EC50 Standard Error
# [7] = 1000nM,R2:0.95736535454590599,slope:1.35169947345033,EC50 Standard Error
# 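Wherever EC50 is given: competition pulldown with Kinobeads ε in cell lysates, inhibitor preincubated 45 min at 4 °C, bound kinases quantified by LC–MS/MS against DMSO control.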
# 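Wherever Kd is given: competition pulldown with Kinobeads ε in cell lysates, inhibitor preincubated 45 min at 4 °C, bound kinases quantified by LC–MS/MS against DMSO control.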
compound,measurement,setting,value
CN(c1ccc(NC(=O)Nc2cccc(Cl)c2)cc1)c1ccnc(N)n1.Cl [GW830707A],potency estimated from few doses,"PRKX;PRKY; compound concentrations: 100 nM and 1000 nM (sheet 'Samples'), CATDS: 1.5379195282256401E-2",134 nM
Clc1cc(Cl)cc(Nc2ccnc(Nc3cc(Cl)cc(Cl)c3)n2)c1 [GSK175726A],potency estimated from few doses,"EPHB6; compound concentrations: 100 nM and 1000 nM (sheet 'Samples'), CATDS: 8.5475708332426303E-3",1630 nM
same,potency estimated from few doses,"PRKDC; compound concentrations: 100 nM and 1000 nM (sheet 'Samples'), CATDS: 1.07981791880609E-2",607 nM
CN1C[C@@H]2Cn3c(c(C4=C(c5cn(C)c6ccccc56)C(=O)NC4=O)c4ccccc43)C[C@H]2C1.Cl [RO0320234-001],potency estimated from few doses,EPHB6; [1],1960 nM
same,potency estimated from few doses,PRKDC; [1],859 nM
same,potency estimated from few doses,TAOK1; [1],1350 nM
CNC(=O)c1ccccc1Nc1nc(Nc2ccc(N3CCOCC3)cc2)ncc1Cl.Cl [GSK1576028A],potency estimated from few doses,IRAK1; [1],1020 nM
same,potency estimated from few doses,TBK1; [1],395 nM
NCCNS(=O)(=O)c1ccc(-c2ccnc3[nH]ccc23)cc1 [GSK977617A],potency estimated from few doses,MERTK; [1],1440 nM
Fc1ccc(-c2c(-c3ccncc3)[nH]c3cccnc23)cc1 [RO1153853-000],potency estimated from few doses,MAPK11; CATDS: 6.1294477906433602E-2,838 nM
CCn1c(-c2nonc2N)nc2c(C#CC(C)(C)O)nc(OCCN)cc21.CCn1c(-c2nonc2N)nc2c(C#CC(C)(C)O)nc(OCCN)cc21.Cl.Cl [GSK902056A],EC50,PAK4; [2],5300 nM
same,Kd,PAK4; [2],4860 nM
same,EC50,PKN3; [3],10.2 nM
same,Kd,PKN3; [3],10.2 nM
CCn1c(-c2nonc2N)nc2c(-c3ccccc3)ncc(OCCCN)c21.CCn1c(-c2nonc2N)nc2c(-c3ccccc3)ncc(OCCCN)c21.O=C(O)C(F)(F)F.O=C(O)C(F)(F)F [GSK260205A],potency estimated from few doses,AKT1; CATDS: 6.9127027959846404E-2,157 nM
Cc1cccc(Nc2nc(N[C@H]3CCCC[C@H]3N)ncc2C(N)=O)c1.Cl [GSK986310C],potency estimated from few doses,STRADA; [1],2120 nM
same,potency estimated from few doses,SYK; [1],79.7 nM
same,EC50,PAK4; [4],135 nM
same,Kd,PAK4; [4],65.9 nM
CCn1c(-c2nonc2N)nc2c(C#CC(C)(C)O)nc(OCCNC)cc21.Cl [GSK949675A],potency estimated from few doses,PRKX;PRKY; [1],355 nM
same,EC50,PAK4; [5],316 nM
same,Kd,PAK4; [5],218 nM
same,EC50,PKN3; [6],89.8 nM
same,Kd,PKN3; [6],89.8 nM
CN(c1ccc(NC(=O)N2CCN(CCCN3CCOCC3)CC2)cc1)c1ccnc(Nc2ccc(CS(C)(=O)=O)cc2)n1.Cl [GW830899A],potency estimated from few doses,CAMK2D; CATDS: 3.7668858732559402E-2,430 nM
same,potency estimated from few doses,MAPK1; CATDS: 2.6373806441713499E-2,807 nM
Cl.NCc1ccc(-c2nc(-c3ccc(Cl)c(O)c3)c(-c3ccncc3)[nH]2)cc1 [SB-476429-A],EC50,PKN3; [7],38.4 nM
same,Kd,PKN3; [7],38.4 nM
O=C1NC(=O)C(N2CCc3ccccc32)=C1c1ccccc1Cl [SB-373598],potency estimated from few doses,EPHB6; [1],615 nM
same,potency estimated from few doses,MERTK; [1],1850 nM
same,potency estimated from few doses,PIM1; [1],923 nM
same,potency estimated from few doses,PRKDC; [1],1200 nM
Cc1ccc(Nc2ccnc(Nc3ccc4c(c3)CS(=O)(=O)C4)n2)cc1O.Cl [GW579362A],potency estimated from few doses,CAMK2D; CATDS: 4.2472769063291602E-2,502 nM
same,potency estimated from few doses,MAPK1; CATDS: 2.9087751414108801E-2,1350 nM
CCOC(=O)N1CCC(n2cnc(-c3ccc(F)cc3)c2-c2ccnc(N)n2)CC1 [SB-219952],potency estimated from few doses,"MERTK; compound concentrations: 100 nM and 1000 nM (sheet 'Samples'), CATDS: 8.4469178777721397E-3",1410 nM
COc1ccc(Nc2ncc(C#N)c(Nc3ccccc3C(N)=O)n2)cc1N1CCN(C)CC1.Cl [GSK1558669A],potency estimated from few doses,"IRAK1; compound concentrations: 100 nM and 1000 nM (sheet 'Samples'), CATDS: 7.7027436488320998E-3",467 nM
same,potency estimated from few doses,MAP2K5; CATDS: 8.5242635319968205E-3,318 nM
same,potency estimated from few doses,"SYK; compound concentrations: 100 nM and 1000 nM (sheet 'Samples'), CATDS: 6.16985372159695E-3",1440 nM
same,potency estimated from few doses,"TBK1; compound concentrations: 100 nM and 1000 nM (sheet 'Samples'), CATDS: 1.0324038658374401E-2",172 nM
O=C1N=C(NCCc2ccc(Cl)cc2)S/C1=C\c1ccc2ncccc2c1 [RO4498479-000],potency estimated from few doses,"EPHB6; compound concentrations: 100 nM and 1000 nM (sheet 'Samples'), CATDS: 6.9765900844718596E-3",1660 nM
same,potency estimated from few doses,"PIM1; compound concentrations: 100 nM and 1000 nM (sheet 'Samples'), CATDS: 9.1477666322176705E-3",691 nM
Cn1ncc2c(N)ncnc21 [SKF-18267],potency estimated from few doses,AKT1; CATDS: 4.8125130234568303E-3,879 nM
same,potency estimated from few doses,CAMK2D; CATDS: 7.0756718203265796E-3,441 nM
same,potency estimated from few doses,CSNK1G1,716 nM
same,potency estimated from few doses,"EPHB6; compound concentrations: 100 nM and 1000 nM (sheet 'Samples'), CATDS: 4.7916385769682596E-3",887 nM
same,potency estimated from few doses,"IRAK1; compound concentrations: 100 nM and 1000 nM (sheet 'Samples'), CATDS: 3.5689080514204499E-3",1830 nM
same,potency estimated from few doses,MAP2K5; CATDS: 4.1093022417344298E-3,1250 nM
same,potency estimated from few doses,MAPK11; CATDS: 4.4454363185357799E-3,1040 nM
same,potency estimated from few doses,MAPK1; CATDS: 4.58474987436945E-3,974 nM
same,potency estimated from few doses,"MERTK; compound concentrations: 100 nM and 1000 nM (sheet 'Samples'), CATDS: 9.2588510560485896E-3",294 nM
same,potency estimated from few doses,"PIM1; compound concentrations: 100 nM and 1000 nM (sheet 'Samples'), CATDS: 7.3887725324269602E-3",412 nM
same,potency estimated from few doses,PRKCI,1500 nM
same,potency estimated from few doses,"PRKDC; compound concentrations: 100 nM and 1000 nM (sheet 'Samples'), CATDS: 6.2124168993476997E-3",547 nM
same,potency estimated from few doses,"STRADA; compound concentrations: 100 nM and 1000 nM (sheet 'Samples'), CATDS: 3.7902262633519698E-3",1540 nM
same,potency estimated from few doses,"SYK; compound concentrations: 100 nM and 1000 nM (sheet 'Samples'), CATDS: 5.7016392995471003E-3",635 nM
same,potency estimated from few doses,"TAOK1; compound concentrations: 100 nM and 1000 nM (sheet 'Samples'), CATDS: 4.9523162341794302E-3",830 nM
same,potency estimated from few doses,"TBK1; compound concentrations: 100 nM and 1000 nM (sheet 'Samples'), CATDS: 5.0307170658674197E-3",804 nM
